# According to PubChem BioAssay AID1159580 (chemical genetic matrix, 2015):
# The whole screen tested about 5,500 compounds, of which about 2,000 (36%) were called active. About 18% were inconclusive and are not listed. This is one part of the list. Values without a mark were called inactive. No stated cut-off is given here; in the data, active means normalized growth mostly below about 0.91 (no sharp cut-off); inconclusive means no clear call, values can overlap the other calls; inactive means mostly above about 0.92.
# Experiment: chemical genetic growth profiling, strain panel (AID 1159580);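 further: tested at 20 µM; growth read once vehicle control cultures reached saturation at 30 °C; 1 = growth at the plate median or of vehicle wells; lower values mean less growth of the strain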
# Details: S. cerevisiae deletion strains, growth OD
# [1] = locus YAL013W, strain DEP1, hits give low values
# [2] = locus YBR229C, strain ROT2, hits give low values
# [3] = locus YDL101C, strain DUN1, hits give low values
# [4] = locus YDR150W, strain NUM1, hits give low values
# [5] = locus YEL061C, strain CIN8, hits give low values
# [6] = locus YGR078C, strain PAC10, hits give low values
# [7] = locus YHR030C, strain SLT2, hits give low values
# [8] = locus YHR087W, strain rtc3, hits give low values
# [9] = locus YJR043C, strain POL32, hits give low values
# [10] = locus YJR075W, strain HOC1, hits give low values
# [11] = locus YLR039C, strain RIC1, hits give low values
# [12] = locus YLR058C, strain SHM2 (second series), hits give low values
# [13] = locus YLR085C, strain ARP6, hits give low values
# [14] = locus YLR262C, strain YPT6, hits give low values
# [15] = locus YML094W, strain GIM5, hits give low values
# [16] = locus YMR219W, strain ESC1, hits give low values
# [17] = locus YMR263W, strain SAP30, hits give low values
# [18] = locus YNL153C, strain GIM3, hits give low values
# [19] = locus YNL298W, strain CLA4 (second series), hits give low values
# [20] = locus YNL322C, strain KRE1, hits give low values
# [21] = locus YNR030W, strain Alg12, hits give low values
# [22] = locus YPL055C, strain LGE1, hits give low values
# [23] = locus YPL241C, strain CIN2, hits give low values
# [24] = locus YPR135W, strain CTF4, hits give low values
compound,measurement,setting,value
O=C(O)CSCC(=O)NC1CCN(Cc2ccccc2)CC1,normalized growth,[1],1.01
same,normalized growth,[2],1.01
same,normalized growth,[3],0.997
same,normalized growth,[4],1.01
same,normalized growth,[5],1.02
same,normalized growth,[6],1
same,normalized growth,[7],1.08
same,normalized growth,[8],0.994
same,normalized growth,[9],1
same,normalized growth,[10],1.01
same,normalized growth,[11],1.02
same,normalized growth,[12],0.998
same,normalized growth,[13],0.993
same,normalized growth,[14],1.05
same,normalized growth,[15],1.02
same,normalized growth,[16],1.01
same,normalized growth,[17],0.998
same,normalized growth,[18],1.01
same,normalized growth,[19],1.03
same,normalized growth,[20],1.02
same,normalized growth,[21],1.02
same,normalized growth,[22],1.02
same,normalized growth,[23],1.04
same,normalized growth,[24],1
O=C(NC1CCN(Cc2ccc(Cl)c(Cl)c2)CC1)c1ccccc1,normalized growth,[1],1.01
same,normalized growth,[2],1
same,normalized growth,[3],0.996
same,normalized growth,[4],0.977
same,normalized growth,[5],0.946
same,normalized growth,[6],1.01
same,normalized growth,"locus YGR229C, strain SMI1, hits give low values",1
same,normalized growth,[7],0.641 (active)
same,normalized growth,[8],0.987
same,normalized growth,[9],1.01
same,normalized growth,[10],1.02
same,normalized growth,"locus YKL190W, strain CNB1, hits give low values",1
same,normalized growth,[11],0.94
same,normalized growth,[12],1.01
same,normalized growth,[13],0.86
same,normalized growth,[14],0.825
same,normalized growth,[15],0.889
same,normalized growth,[16],0.992
same,normalized growth,[17],0.998
same,normalized growth,[18],0.988
same,normalized growth,[19],0.986
same,normalized growth,[20],1
same,normalized growth,[21],0.96
same,normalized growth,"locus YOL006C, strain TOP1, hits give low values",0.683 (active)
same,normalized growth,[22],0.995
same,normalized growth,[23],0.93
same,normalized growth,[24],0.783
